In the library only some 1.8% were active in any assay of this set; here they are far more common.
Glioma ERSR ind: ER stress response induction in glioma; AID 602332; U87-MG GRP78 promoter luciferase reporter, 16 h; Potency, µM, most hits filed as activators; 420,000 compounds, 0.02% hits; further: series mostly up to about 76 µM; nearly all actives have a fitted effect of over 35% in size
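Stably transfected U87-MG glioma cells carrying a GRP78-based luciferase sensor; 16 h compound incubation. Luminescence end-point read 10 min after Bright-Glo addition at room temperature.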
MBNL1-CUG inh: inhibitors of human MBNL1 binding to CUG repeat RNA; 280,000 compounds, 0.036% hits; Q9NR56; Potency, µM (highest dose often 57.5 µM), most hits filed as inhibitors; TR-FRET MBNL1-His/biotin-(CUG)12 binding, 665/545 ratio; AID 2675; active means well fitted inhibition curve with a large enough effect in the signal ratio, with a control signal flat, not every such curve was filed as active; inconclusive means small, poorly fitted or top-dose-only effect, or effect the other way, or a change in a side signal; inactive means no such curve, though single readings can be large or run the other way; the % refers to the signal ratio
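Compounds (final 92 nM to 58 uM) are added to His-tagged MBNL1 and biotin-(CUG)12, then terbium anti-His antibody and streptavidin-XL665 (5 nM final). After 60 min at room temperature, the 665/545 nm ratio is read.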
AT treatment: candidate therapy for ataxia-telangiectasia; Potency, µM (series often up to 57.5 µM), hits mostly activators; 320,000 compounds, 0.19% hits; F2112 A-T fibroblasts, KAP-1 phosphorylation AlphaLISA; neocarzinostatin DNA damage 30 min before lysis; further: nearly all actives have a fitted effect of over 45% in size
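ATM-like activity read as KAP-1 phosphorylation via AlphaLISA donor/acceptor antibody pairs after lysis and 6 hr at 25C. Cells were ATM-null patient fibroblasts (F2112, hTERT), dosed 60 min, then exposed to the DSB inducer NCS for 30 min.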
Mito fusion yeast: blocks mitochondrial division or promotes mitochondrial fusion. 320,000 compounds, 0.23% hits. S. cerevisiae fusion-defective mutant growth rescue, CellTiterGlo 48 h. Potency, µM (series often up to 46.1 µM), most hits filed as activators. AID 485298; further: nearly all actives have a fitted effect of over 45% in size
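S. cerevisiae fusion-defective temperature-sensitive mutants (e.g. fzo1-1, mgm1-5) grown 48 h at 37C in YPEG (ethanol/glycerol non-fermentable) medium with 23 nl compound per well; growth rescue read as CellTiterGlo luminescence.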
TCR activator: activates T cell receptor signaling. Potency, µM (top dose mostly 9.22 µM), most hits filed as activators. 330,000 tested, under 10 active. primary human leukocytes, anti-CD3, IL-2 HTRF, 48 h. AID 504894
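Readout: HTRF IL-2, Eu-cryptate/d2 antibody pair, 320nm excitation, 665nm emission. Stimulus: a-CD3 beads, no co-stimulation. Cells: primary human leukocytes. Exposure: 48 hr with compound.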
ClpP mod: qHTS Assay for Activators of ClpP | ATP-dependent Clp protease proteolytic subunit (Bacillus subtilis (strain 168)), P80244 | purified B. subtilis ClpP, FRET peptide cleavage, 20 min | Potency, µM (highest dose often 57.5 µM) | 340,000 compounds, 1.9% hits | AID 651965, 2013; active means well fitted falling curve with a large enough effect; inconclusive means small, poorly fitted or top-dose-only effect; inactive means no such curve, though single readings can be large or run the other way; further: the source files actives as falling curves though it sought activators and does not explain the sign; nearly all actives have a fitted effect of over 65% in size
Target sequence (P80244 whole entry, looked up): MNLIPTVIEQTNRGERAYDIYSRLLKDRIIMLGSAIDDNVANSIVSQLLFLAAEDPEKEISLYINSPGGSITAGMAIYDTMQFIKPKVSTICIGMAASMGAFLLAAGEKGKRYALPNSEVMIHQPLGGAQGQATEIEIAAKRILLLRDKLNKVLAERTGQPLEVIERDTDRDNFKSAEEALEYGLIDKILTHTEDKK
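Purified B. subtilis ClpP, 10 microg/mL final in Tris/HCl pH8 with KCl, BSA, glycerol and Tween-20, cleaved an Abz/nitrotyrosine-quenched decapeptide. Fluorescence (ex 320, em 430) was read at 0 and 20 min at room temperature. Delta was normalized to 5.8 microM ADEP and DMSO/no-enzyme controls.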
Hits are given with their value; i = inactive; ? = inconclusive; nt = no result given. Unless noted, the call rests on the fitted dose curve; in most records, active means well fitted curve in the direction sought with a large enough effect; inconclusive means small, poorly fitted or top-dose-only effect, or another doubt; inactive means no such curve, though single readings can be large; an effect the other way counts as inactive or inconclusive.

SMILES	Glioma ERSR ind	MBNL1-CUG inh	AT treatment	Mito fusion yeast	TCR activator	ClpP mod
C[C@]12C=CC(=O)C=C1CCC1C2C(=O)C[C@]2(C)C1CC[C@]2(O)C(=O)CO (stereo partly specified)	i	nt	nt	nt	nt	nt
COc1ccc2nc3c(cc2c1)c(NC(=O)C1CCCO1)nn3CC(C)C (stereo unspecified)	i	i	35µM	i	i	22µM
Cc1ccc(C(=O)Nc2ccccc2C(=O)OCc2cc(=O)n3nc(C(C)C)sc3n2)cc1	i	nt	nt	nt	nt	i
O=C(N/N=C\c1ccncc1)c1ccccc1O	i	i	i	i	i	nt
COc1ccc2[nH]c(=O)c(CN(c3ccc(C)c(C)c3)S(C)(=O)=O)cc2c1	i	i	i	i	nt	nt
Cc1nc2scc(C)n2c(=O)c1S(=O)(=O)NCc1ccccc1	i	i	i	i	i	i
Cc1ccc(NC(=O)C(C)OC(=O)CCNS(=O)(=O)c2ccc(C)cc2)cc1 (stereo unspecified)	i	i	i	i	i	32µM
COc1ccccc1N(C)S(=O)(=O)c1ccc(Cl)c(C(=O)N2CCC2)c1	i	nt	i	i	i	17.8µM
Oc1cccc(NC(=S)N=Nc2c(O)[nH]c3ccccc23)c1	i	?	1.26µM	i	i	nt
Cn1nc(C(C)(C)C)c([N+](=O)[O-])c1C(=O)NCCO	i	i	i	i	i	i
COCC(=O)Nc1cc(C(=O)N2CCCC(C(N)=O)C2)cc2nc(-c3ccccc3)n(C)c12 (stereo unspecified)	i	nt	nt	nt	nt	nt
Cc1ccccc1C=O	i	nt	i	i	i	i
Cc1cnc(/C=C/c2ccc(N(C)C)cc2)cn1	i	nt	nt	nt	nt	i
COc1cc(NC(=O)c2cc3cccc(OC)c3o2)cc(C(=O)Nc2cccc(C(F)(F)F)c2)c1	i	i	i	i	i	25µM
CCc1ccc(-n2nc(CO)c(C(=O)NCCCc3ccccc3)n2)cc1	i	nt	nt	nt	nt	28µM
Cc1ccccc1NC1=NC(=S)N(c2ccccc2)C12CCOC(C)(C)C2 (stereo unspecified)	i	i	i	i	i	i
CCN(CC)CCCn1c(C)cc2c(c1=O)C(c1ccccc1)C(C#N)=C(N)O2 (stereo unspecified)	i	i	i	11.2µM	i	i
Cc1ccc2c(c1)C(=O)C1(O)CCN(c3ccccc3)C1=N2 (stereo unspecified)	i	nt	nt	nt	nt	nt
COc1ccc(C2c3c(n(C)c4ccccc34)C(=O)N2CC(=O)Nc2ccccc2Cl)cc1 (stereo unspecified)	i	nt	nt	nt	nt	?
Oc1ccc2ccccc2c1CN1CCOCC1	i	i	i	i	i	nt
OC(c1cc(-c2ccc(C(F)(F)F)cc2)nc(C(F)(F)F)c1)C1CCCCN1 (stereo unspecified)	i	i	39.8µM	i	i	i

High-throughput results deposited in PubChem by National Center for Advancing Translational Sciences (NCATS).
